High-throughput results from PubChem BioAssay.
VP16 counter: Gal4-VP16 reporter inhibition counter-screen | AID 2546 | Potency, µM (titrated, usually from 53.6 µM), for the others: at the top dose activity, negative = inhibition, most hits filed as inhibitors | Drosophila S2 Gal4-VP16 UAS-luciferase, luminescence, 20 h | 310,000 compounds, 3.5% hits;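 further: Gal4-VP16 expression switched on by copper sulfate through the metallothionein promoter; nearly all actives have a fitted effect of over 50% in size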
Luc counter: blocks Kinase-Glo luciferase, a counter-screen artifact. Q27757. Kinase-Glo luciferase, ATP luminescence, 8 min. Potency, µM (highest dose often 38.3 µM), for inactives: at the highest dose activity change, negative = inhibition, actives largely listed as inhibitors. 200,000 compounds, 0.28% hits; further: nearly all actives have a fitted effect of over 60% in size
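Compound is pinned into ATP-containing buffer (10 uM ATP, imidazole pH 7.2, 7 mM MgCl2). Kinase-Glo luciferase reagent is then added. Light output is recorded following an 8-min room-temperature incubation.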
RORgamma inh: ROR gamma (mouse) transcription inhibition | P51450 | Drosophila S2 Gal4-RORgamma UAS-luciferase reporter, 20 h | Potency, µM (top dose mostly 53.6 µM), for the others: at the top dose activity change, negative = inhibition, hits mostly inhibitors | 310,000 compounds, 5.4% hits | AID 2551; further: nearly all actives have a fitted effect of over 60% in size
Target sequence (P51450 whole entry, looked up, the tested form may be a part): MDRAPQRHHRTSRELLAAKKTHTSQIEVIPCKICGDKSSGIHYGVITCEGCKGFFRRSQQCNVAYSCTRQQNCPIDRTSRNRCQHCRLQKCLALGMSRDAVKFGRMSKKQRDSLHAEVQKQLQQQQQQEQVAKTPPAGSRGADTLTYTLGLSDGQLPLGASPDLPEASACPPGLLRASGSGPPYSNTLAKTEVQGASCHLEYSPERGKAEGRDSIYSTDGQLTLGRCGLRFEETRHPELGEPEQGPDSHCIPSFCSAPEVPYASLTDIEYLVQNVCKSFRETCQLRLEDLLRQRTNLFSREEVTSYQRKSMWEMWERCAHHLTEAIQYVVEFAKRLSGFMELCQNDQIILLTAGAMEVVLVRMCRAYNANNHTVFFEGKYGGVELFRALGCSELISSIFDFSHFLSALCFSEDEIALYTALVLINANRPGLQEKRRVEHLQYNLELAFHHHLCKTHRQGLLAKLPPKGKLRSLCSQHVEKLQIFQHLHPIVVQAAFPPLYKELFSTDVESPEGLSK
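Luminescence from a UAS-regulated Photinus luciferase reporter in stably transfected Drosophila Schneider cells is measured; decreased signal marks ROR gamma inhibition. Fusion expression is induced by 700 uM copper sulfate for 20 hr.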
* marks the source's active call; other numbers are inactive results; ? = inconclusive; nt = no result given; [ ] = another dose, or the depositor's remark. A selection: hits, their analogues and other compounds. The true share with any hit is near 6.4%. The call rests on the fitted dose curve; in most records, active means well fitted curve in the direction sought with a large enough effect; inconclusive means small, poorly fitted or top-dose-only effect, or another doubt; inactive means no such curve, though single readings can be large; an effect the other way counts as inactive or inconclusive. On the % scale 0 is the no-effect control and ±100 the full control effect; potency means the concentration at half of the fitted maximal effect.

SMILES | VP16 counter | Luc counter | RORgamma inh
CC(C)Cn1c(-c2csc3c2CCCC3)n[nH]c1=S | 5.01µM* | -4.4% | 2.82µM*
O=C(Nc1nnc(SCC(=O)N2CCCc3ccccc32)s1)c1cccc2ccccc12 | 4.7% | -1.1% | ?
C/C(=N\NC(=O)COc1ccc(C#N)cc1)c1ccccc1OC(F)F | 15.8µM* | 0.8% | 11.2µM*
COc1ccc2[nH]cc(CCNC(=O)c3ccc4ccccc4n3)c2c1 | -2.5% | nt | ?
CCOc1ccc(CCN2CN(CC)CNC2=S)cc1OCC | ? | 0.3% | 12.6µM*
Cc1nnc(SCC(=O)NC2CCCc3c2cnn3-c2ccccc2F)o1 (stereo not given) | -0.8% | nt | 5.2%
CC(C)NC(=O)c1ccc(N(Cc2ccc(Cl)cc2)S(C)(=O)=O)cc1 | -2.2% | nt | 17.9%
O=C(c1cccs1)N1CCN(Cc2ccccc2[N+](=O)[O-])CC1 | 0.8% | -0.1% | 36.8%
N#Cc1cc2c(nc1SCc1nc3ccccc3[nH]1)CCC2 | 11.2µM* | -21.8% | 10µM*
Cc1ccc(C(=O)NC(=S)NNC(=O)c2ccccc2)cc1 | 20µM* | nt | ?
COc1cc(/C=N\n2nnnc2N)ccc1OCc1ccc(F)cc1 | ? | -1.3% | -4.2%
Brc1ccc(-c2cn3ccccc3n2)cc1 | -20.3% | nt | -16.0%
COc1cccc(OC)c1CNC(=O)C1CCC(=O)N(CC2CCCCC2)C1 (stereo not given) | -11.3% | nt | 12.3%
CCOc1ccc(CC(=O)N2N=C(C)CC2(O)C(F)(F)F)cc1 (stereo not given) | 5.01µM* | 0.5% | 1.58µM*
O=C(CSc1ccccc1)Nc1nnc(C2CC2)s1 | -2.5% | nt | -1.7%
O=C(CCl)Nc1ccccc1Sc1ccc(Cl)cc1 | 1.2% | -1.1% | ?
CCCCc1c(C)nn(-c2nnc3c4ccccc4n(CC)c3n2)c1C | 3.98µM* | nt | 1.78µM*
C=C(C)C1CC=C(C)/C(=N/NC(=S)Nc2ccccc2)C1 (stereo not given) | 1.12µM* | 1.8% | 1.12µM*
O=C(Nc1ccc(S(=O)(=O)N2CCOCC2)cc1)c1ccccc1 | 0.5% | nt | -8.8%
CCC1(c2ccccc2)NC(=O)N(CC(=O)N(C)Cc2c(F)cccc2Cl)C1=O (stereo not given) | 5.4% | nt | -2.3%
COc1cc(C(=O)OCCCN=C2NS(=O)(=O)c3ccccc32)cc(OC)c1OC | 2.4% | 3.0% | -6.3%
Cc1nn(C)cc1/C=N/NC(=S)Nc1ccccc1 | 2.24µM* | -13.9% | 0.891µM*
COc1ccc(NC(=O)CSc2ccc3nnc(-c4cccnc4)n3n2)cc1OC | 2.3% | nt | 30.8%
COc1ccc(-c2cn3cccnc3n2)cc1F | -12.1% | -8.2% | ?
Nc1cccc(-c2nc3cc(S(=O)(=O)c4ccc5oc(-c6cccc(N)c6)nc5c4)ccc3o2)c1 | 5.01µM* | -1.8% | 4.47µM*
SMILES | VP16 counter | Luc counter | RORgamma inh
Cc1ccc(-n2nnc(-c3nccs3)n2)cc1 | 5.62µM* | nt | 3.98µM*
Cc1onc(-c2ccccc2Cl)c1C(=O)Nc1nnc(-c2ccc(F)cc2)s1 | -12.3% | 2.0% | ?
Cc1ccc2cccc(NC(=O)C(F)(F)F)c2n1 | -5.4% | -1.1% | ?
Cc1nc2cnc(N3CCN(C)CC3)nc2n(CCc2ccccc2)c1=O | 3.7% | nt | -15.8%
COC(=O)[C@@]1(Cc2ccc(F)cc2)[C@H]2c3cc(C(=O)N4CCCC4)n(Cc4ccc(C)o4)c3C[C@H]2CN1C(=O)c1ccccc1 | -19.6% | -3.8% | 24.0%
O=C(Cc1ccc2c(c1)OCCO2)N1CCN(c2ccccc2)CC1 | -5.9% | 5.6% | 42.6%
COc1cccc2cc(CC(=O)c3ccc(C)cc3C)c(=O)oc12 | -25.0% | nt | -3.4%
COc1cc(NS(=O)(=O)c2ccc(NC(=S)NC(=O)c3cccs3)cc2)nc(OC)n1 | -7.4% | 4.2% | 20.6%
CC(C)C(=O)Nc1sc2c(c1-c1nc3ccccc3[nH]1)CCCC2 | -0.2% | -0.5% | 11.2µM*
CC1CCN(CCCn2c(=S)[nH]c3ccccc3c2=O)CC1 | 7.9% | -5.2% | -32.8%
Cc1[nH]nc2c1C(c1ccsc1C)C(C#N)=C(N)O2 (stereo not given) | -3.1% | 6.9% | ?
O=S(=O)(c1ccc(Br)s1)N1CCC2(CC1)OCCO2 | 2.7% | nt | 25.8%
O=C1c2c(O)cc(O)cc2OC(c2ccc(O)c(O)c2)C1O (stereo not given) | -1.5% | -10.3% | 8.3%
Cc1ccc(C)c(S(=O)(=O)Nc2cc(SCC(=O)O)c(O)c3ccccc23)c1 | 14.1µM* | 0.3% | -29.6%[10 µM]
Cc1cc(N2CCOCC2)nc2ccc(NC(=S)NC(C)C)cc12 | ? | nt | 10µM*
